# Bioassay records: PubChem BioAssay, Bradner/Qi Labs at DFCI
# Only a selection was taken, and hits are over-represented in it overall.
# CBX7 AlphaScr = CBX7 inhibition, primary AlphaScreen; AlphaScreen His6-CBX7 / biotin-H3K27me3 peptide binding; stronger effect = lower value; normalised signal (fraction of DMSO) (concentration not given with the values); 1.1% of 66,000 active; in the data active means normalised signal below about 0.5
# Target sequence (O95931 whole entry, looked up): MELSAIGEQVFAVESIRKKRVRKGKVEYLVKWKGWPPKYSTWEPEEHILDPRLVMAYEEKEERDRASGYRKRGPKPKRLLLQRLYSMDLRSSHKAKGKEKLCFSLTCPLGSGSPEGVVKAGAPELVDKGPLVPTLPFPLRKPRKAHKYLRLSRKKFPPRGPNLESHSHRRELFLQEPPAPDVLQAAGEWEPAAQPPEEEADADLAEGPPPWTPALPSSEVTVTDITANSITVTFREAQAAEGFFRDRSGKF
# * = called active by the depositor; ! = not active in a repeat.
SMILES,CBX7 AlphaScr
COC(=O)c1c[nH]n2c(=O)c(Cc3cc(C)ccc3C)c(C)nc12,1.3
O=C(Cc1ccc(NC2=NC3CS(=O)(=O)CC3S2)cc1)N1CCN(c2ccccn2)CC1 (configuration not stated),1.1
COC(=O)c1ccc(OCC(O)Cn2cnc3cc(C)c(C)cc32)cc1 (configuration not stated),0.87
Cc1ccc(C)c(-c2csc(Nc3ccc(Cl)cc3)n2)c1,0.99
Cc1ccc(S(=O)(=O)C2(C(=O)NCCc3ccc(Cl)cc3)CC2)cc1,1
CCn1cnc2cc(NCc3ccc(OC)cc3OC)ccc21,0.93
O=C(CCCN1C(=O)c2cccnc2C1=O)N1CCN(c2ccccc2F)CC1,0.34*
O=C(c1ccc2c(=O)n(CCc3ccccc3)c(=O)[nH]c2c1)N1CCN(c2ccccc2F)CC1,1
Cc1nc2c(C(=O)NC3CC3)c[nH]n2c(=O)c1Cc1ccccc1F,1
COc1ccc(-c2csc(Nc3ccc4c(c3)OCO4)n2)cc1Br,0.33*!
CCOc1ccc(NC(=O)CC2C(=O)N(c3ccccc3)C(=O)N2Cc2ccc(OC)cc2)cc1 (configuration not stated),1
COc1ccc(CN2CC(C(=O)NCc3ccc(F)cc3)CC2=O)cc1 (configuration not stated),1.1
Cc1ccc2nc(Nc3ccccc3Cl)nc(-c3ccccc3)c2c1,2.6
O=C(NCCc1ccccc1)c1ccccc1NS(=O)(=O)c1ccc(Cl)cc1,1
CCCCCCC(=O)Nc1c2c(nc3c1CCC3)CCCC2,0.91
O=C(CC1(O)C(=O)N(Cc2ccccc2Cl)c2ccccc21)c1ccc(Br)cc1 (configuration not stated),0.72
CCOC(=O)c1cnc2c(C)cc(Cl)cc2c1Nc1ccc(N(C)C)cc1,0.83
CC(C)(C)c1ccc2c(c1)N(CC(=O)NCCN1CCc3ccccc3C1)C(=O)CO2,0.9
O=C(Cc1c(C(=O)O)[nH]c2ccc(Cl)cc12)Nc1ccc(F)c(Cl)c1,0.94
COc1ccc(OCC(=O)Nc2cc(-c3nc4ccccc4o3)ccc2OC)cc1,1
Clc1ccc(-c2nc3ncccn3c2Nc2ccc3c(c2)OCCO3)cc1,0.85
Cc1cc(N2CCN(c3cc(Cl)ccc3C)CC2)n2nc(C)nc2n1,1
CCN(CC)S(=O)(=O)c1ccc(C(=O)Nc2nnc(C)o2)cc1,0.084*
Cc1cccc(NC(=O)c2ccc(CNc3c(N4CCC(C)CC4)c(=O)c3=O)cc2)c1C,1
CCOC(=O)c1cnc2c(C(F)(F)F)cccc2c1Nc1ccc(NC(C)=O)cc1,0.86
SMILES,CBX7 AlphaScr
CC(=O)Nc1ccc(Nc2nc(-c3sc(NC(=O)c4ccccc4)nc3C)cs2)cc1,1
Cc1cccn2c(Nc3ccc4c(c3)OCCO4)c(-c3ccc(Cl)cc3)nc12,0.48*
CCC(=C(c1ccc(OC)cc1)c1ccc(OC)cc1)c1cn(CCN(C)C)c2ccccc12,0.32*
COc1cccc(-c2nc(-c3ccccc3)c(-c3cc([N+](=O)[O-])ccc3C)[nH]2)c1OC,0.37*
CC(C)c1nnc(NC(=O)c2ccc(C(=O)c3ccccc3)cc2)s1,1.1
COc1ccc(C2CC(=O)C3=C(C2)Nc2ccccc2NC3c2ccncc2)cc1OC (configuration not stated),1
O=C(CCNS(=O)(=O)c1ccc2c(c1)CCC(=O)N2)NCCCc1ccccc1,1
COc1ccc(N2CCN(c3oc(COc4ccc(C)cc4)nc3C#N)CC2)cc1,0.48*
Cc1sc2nc(Cc3ccccc3)nc(Nc3cccc(C(F)(F)F)c3)c2c1C,1.1
O=C(Nc1nnc(C2CC2)o1)c1ccc(S(=O)(=O)N2CCCCC2)cc1,0.012*
COCc1cc(=O)[nH]c(Nc2nc(C)c3ccccc3n2)n1,1
COc1ccc(OC)c(S(=O)(=O)NCCc2c(C)[nH]c3ccc(OC)cc23)c1,0.56
CCc1cc(-c2n[nH]c(C)c2Oc2ccccc2)c(O)cc1O,0.41*
COc1ccc(OCc2nc(C#N)c(N3CCCCCC3)o2)cc1,0.58
Cc1ccc(OCc2nc(C#N)c(N3CCN(Cc4ccccc4)CC3)o2)cc1,0.46*
COc1ccc(-c2nc(-c3cccs3)c(-c3cccs3)[nH]2)cc1,0.92
COc1ccccc1Nc1cc(C)nc2c(OC)cccc12,0.77
CCOC(=O)c1cc(-c2ccccc2)n(CCC(=O)NCc2ccc3c(c2)OCO3)c1C,0.92
Cc1ccc(C)c(Cc2c(C)nc3nc(SCC(=O)NCc4ccccc4)nn3c2C)c1,0.93
c1ccc(-c2nc(-c3cccnc3)[nH]c2-c2ccccc2)cc1,0.31*!
O=C(c1ccc2c(c1)N(Cc1ccccc1F)C(=O)c1ccccc1S2)N1CCc2ccccc2C1,0.91
CC(C)CC(=O)NC(c1ccccc1)c1ccc2cccnc2c1O (configuration not stated),0.044*
Cc1ccccc1-c1nc(-c2ccc(NC(=O)c3ccncc3)cc2)no1,1
CCOC(=O)c1cnc2ccc(OCC)cc2c1Nc1ccc2c(c1)OCCO2,0.87
COC(=O)c1cc(Br)ccc1OC(=O)c1ccco1,1
SMILES,CBX7 AlphaScr
O=C(NCCN=C1NS(=O)(=O)c2ccccc21)c1ccccc1F,0.97
Cc1ccc(-n2c(-c3ccccc3)cc3c2CC(C)(C)CC3=O)cc1Cl,0.82
Nc1c(C(=O)NCCCN2CCOCC2)nnn1Cc1ccccc1,0.77
CC(C)CCNC(=O)CN1CCN(Cc2ccccc2F)C1=O,0.98
O=C(CN1C(=O)CSc2ncccc21)NC1CCCC1,1
Cc1nn(C)c(C)c1S(=O)(=O)N(CC(=O)NCc1ccc(Cl)cc1)c1ccc(C(C)C)cc1,1.2
CCCCNC(=O)c1cc(-c2cccnc2)nc2ccc(S(=O)(=O)N3CCC(C)CC3)cc12,1.2
COC(=O)c1c[nH]n2c(NC3CCCCC3)c(-c3cccc(C)c3)nc12,0.51
O=C(NCc1ccccn1)c1ccc2c(=O)n(CCc3ccccc3)c(=O)[nH]c2c1,0.9
COC(=O)CNc1c(-c2ccccn2)nc2cnccn12,0.98
COc1ccc(-c2nnc(NC(=O)c3ccc(OC)c(OC)c3)o2)cc1,0.086*
COc1ccc(C(C(=O)NC2CCCCC2)N(C)C)cc1 (configuration not stated),1
COC12C=CC(CC1=O)c1c(F)c(F)c(F)c(F)c12 (configuration not stated),1.2
O=C(NCCCc1ccccc1)[C@H](CSCc1ccccc1)N1Cc2ccccc2C1=O,0.88
COc1cccc(OCC(O)CN2CCC(C)CC2)c1 (configuration not stated),0.98
CCCCNC(=O)c1ccc2c(c1)N=C(C)c1cc(C)ccc1S2,0.97
Cc1ccc(NC(=O)c2ccc(CNc3c(N4CCCCC4)c(=O)c3=O)cc2)cc1F,0.9
CC(=O)Nc1nc(C)c(-c2csc(Nc3ccc(N)cc3)n2)s1,0.47*
COc1cccc(Nc2nc(-c3ccc(-c4ccccc4)cc3)cs2)c1,0.63
Cc1c(C(=O)Nc2ccc(Br)cc2F)oc2ccc(S(=O)(=O)N3CCCC3)cc12,1
Cc1cc2ncn(CC(O)COc3ccc(C(=O)O)cc3)c2cc1C (configuration not stated),1
COc1ccc(OCc2nc(C#N)c(N3CCOCC3)o2)cc1,1
COc1ccc(CNC(=O)c2ccc(CNS(=O)(=O)c3ccccc3)cc2)cc1,0.99
CCCC(=O)NC(c1ccccc1)c1cc(Cl)c2cccnc2c1O (configuration not stated),0.63
